{
  "source": "PubChem BioAssay AID2025",
  "about": "(NMMLSC, 2009)",
  "note": "About 980 (0.3%) of roughly 330,000 compounds were called active. This is one part of a sample in which actives are shown more often than they occur.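 How the source made its calls: active means percent response vs DMSO below 50%; inconclusive means fewer than 70 events counted for the yeast strain; inactive means the rest.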",
  "data": [
    {"assay": "compounds altering RPL19A-GFP fluorescence, TOR branch – cell-based, S. cerevisiae, multiplex flow cytometry, MLPCN, primary screen (AID 2025);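 further: median channel GFP fluorescence of the barcoded RPL19A-GFP strain; ratio of sample median GFP to plate DMSO average so 100% = DMSO; lower means less RPL19A-GFP as with rapamycin TOR inhibition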", "settings": "S. cerevisiae RPL19A-GFP strain, 3 h, at 10 µM, stronger effect = lower value", "values": [
      {"smiles": "O=C(COc1cc2oc(=O)c3c(c2cc1Cl)CCC3)NCCCN1CCOCC1", "percent response vs DMSO": "112% (inactive)"},
      {"smiles": "Cc1ccc(OCC(=O)Nc2ccc(N3CCN(C(=O)c4ccco4)CC3)cc2)c(C)c1", "percent response vs DMSO": "41.5% [may fluoresce violet] (active)"},
      {"smiles": "Cc1cc(=O)oc2c(C)c(OCC(=O)NCCN3CCOCC3)ccc12", "percent response vs DMSO": "97.4% (inactive)"},
      {"smiles": "Cc1nc2ccccc2c(=O)n1NC(=O)c1ccccc1", "percent response vs DMSO": "100% (inactive)"},
      {"smiles": "O=C(CCS(=O)(=O)c1cccc2nonc12)NCCc1ccccc1Cl", "percent response vs DMSO": "104% (inactive)"},
      {"smiles": "O=C(Nc1cc2c3c(c1)CC(=O)N3CCC2)c1ccccc1F", "percent response vs DMSO": "43.6% [may fluoresce violet] (active)"},
      {"smiles": "O=c1c2c(nc3nc[nH]n13)CCC2", "percent response vs DMSO": "19.2% [may fluoresce violet] (active)"},
      {"smiles": "COc1cc(NC(=O)c2ccc(-c3csc(C)n3)cc2)c(OC)cc1Cl", "percent response vs DMSO": "102% (inactive)"},
      {"smiles": "COc1cccc(NC(=O)NCCN2CCCCC2)c1", "percent response vs DMSO": "96% (inactive)"},
      {"smiles": "O=C(CCNC(=O)c1ccc(Br)cc1)NCCCc1ccccc1", "percent response vs DMSO": "101% (inactive)"},
      {"smiles": "Cc1cccc(NC(=O)c2ccc3nsnc3c2)c1C", "percent response vs DMSO": "103% (inactive)"},
      {"smiles": "CCCCc1c(O)nc2n(c1=O)CCS2", "percent response vs DMSO": "93.4% (inactive)"},
      {"smiles": "O=C(CNC(=O)c1ccc(Cl)cc1Cl)NCC(=O)Nc1ccccc1N1CCOCC1", "percent response vs DMSO": "100% (inactive)"},
      {"smiles": "Cc1nccn1CC(=O)N/N=C/c1ccc(O)c(O)c1", "percent response vs DMSO": "103% (inactive)"},
      {"smiles": "Cc1cccn2c(=O)c3cc(C#N)c(=O)n(CCCN4CCOCC4)c3nc12", "percent response vs DMSO": "37.1% [may fluoresce violet] (active)"},
      {"smiles": "CCCCNC(=O)CCNC(=O)c1ccc(C(C)(C)C)cc1", "percent response vs DMSO": "47.4% [may fluoresce violet] (active)"},
      {"smiles": "O=C1CSC(c2cccc(F)c2)N1c1ccc(O)cc1", "note": "(stereo unspecified)", "percent response vs DMSO": "95.8% (inactive)"},
      {"smiles": "CCc1ccccc1S(=O)(=O)Cc1ccc(C(=O)NCCc2ccccc2)o1", "percent response vs DMSO": "96.8% (inactive)"},
      {"smiles": "COc1cc(C(=O)NC2CCN(C)CC2)ccc1Nc1ncc2c(n1)N(C1CCC(O)CC1)CCC(=O)N2C", "note": "(stereo unspecified)", "percent response vs DMSO": "90.7% (inactive)"},
      {"smiles": "CCC(Oc1ccccc1)C(=O)NCc1cccnc1", "note": "(stereo unspecified)", "percent response vs DMSO": "100% (inactive)"},
      {"smiles": "CCN(CC(=O)NC(=O)NCc1ccccc1)Cc1nc2ccccc2c(=O)[nH]1", "percent response vs DMSO": "102% (inactive)"},
      {"smiles": "CC(C)(C)C(=O)Nc1ccc(-c2cn3cccnc3n2)cc1", "percent response vs DMSO": "105% (inactive)"},
      {"smiles": "Cc1cccc(NC(=S)NCc2ccc3[nH]c4c(c3c2)CCCC4)c1", "percent response vs DMSO": "105% (inactive)"},
      {"smiles": "O=C(O)c1ccc(S(=O)(=O)N2CCOCC2)o1", "percent response vs DMSO": "47.2% [may fluoresce violet] (active)"},
      {"smiles": "O=C(CC(n1cncn1)C(Cl)(Cl)Cl)c1ccc([N+](=O)[O-])cc1", "note": "(stereo unspecified)", "percent response vs DMSO": "104% (inactive)"},
      {"smiles": "COc1ccc(CN(Cc2ccco2)S(=O)(=O)c2ccc(S(=O)(=O)N3CCCC3)cc2)cc1", "percent response vs DMSO": "107% (inactive)"},
      {"smiles": "Cc1c(NC(=O)c2c([N+](=O)[O-])cnn2C)c(=O)n(-c2ccccc2)n1C", "percent response vs DMSO": "41.5% [may fluoresce violet] (active)"},
      {"smiles": "CCn1cc(C(=O)OCC(=O)Nc2cccc(C)c2)c(=O)c2ccc(C)nc21", "percent response vs DMSO": "96.6% (inactive)"},
      {"smiles": "CCC(=O)Nc1ccc(C(=O)N2CCN(C(=O)c3ccco3)CC2)cc1", "percent response vs DMSO": "94.2% (inactive)"},
      {"smiles": "COc1ccccc1-n1nnnc1S(=O)(=O)Cc1ccc(Cl)cc1", "percent response vs DMSO": "102% (inactive)"},
      {"smiles": "CCOC(=O)c1nnn(-c2nonc2-n2cccc2)c1CN1CCOCC1", "percent response vs DMSO": "95.3% (inactive)"},
      {"smiles": "Cc1ccc(C2SCC(=O)N2c2ccccc2)cc1", "note": "(stereo unspecified)", "percent response vs DMSO": "103% (inactive)"},
      {"smiles": "CSc1nc2nc3c(c(=O)n2[nH]1)CCC3", "percent response vs DMSO": "89.8% (inactive)"},
      {"smiles": "CCCOc1ccc(-c2c(C(=O)N/N=C/c3ccco3)nnn2-c2nonc2N)cc1", "percent response vs DMSO": "99.2% (inactive)"},
      {"smiles": "CC(C)(C)OC(=O)c1c(N)n(CCCN2CCCC2=O)c2nc3ccccc3nc12", "percent response vs DMSO": "90% (inactive)"},
      {"smiles": "COc1ccc(CC(NC(C)=O)C(=O)NC2CCN(C(=O)c3ccc(OC)c(OC)c3)CC2)cc1OC", "note": "(stereo unspecified)", "percent response vs DMSO": "93.8% (inactive)"},
      {"smiles": "CCOc1cc(N2CCOCC2)c(OCC)cc1NC(=O)COc1cccc(Cl)c1", "percent response vs DMSO": "101% (inactive)"},
      {"smiles": "NNC(=O)C1CC(O)CN1S(=O)(=O)c1ccc(Cl)cc1", "note": "(stereo unspecified)", "percent response vs DMSO": "101% (inactive)"},
      {"smiles": "Cc1cccc(N2CCN(C(=O)CN(C)S(=O)(=O)c3ccc4c(c3)CCC(=O)N4)CC2)c1C", "percent response vs DMSO": "99.3% (inactive)"},
      {"smiles": "COc1ccc(S(=O)(=O)NC(C)C(=O)NCc2ccncc2)cc1Cl", "note": "(stereo unspecified)", "percent response vs DMSO": "99.9% (inactive)"},
      {"smiles": "C=CCN(CC=C)S(=O)(=O)c1ccc(C(=O)Nc2nc3c(s2)CCc2ccccc2-3)cc1", "percent response vs DMSO": "103% (inactive)"},
      {"smiles": "O=C(CCS(=O)(=O)c1ccc2c(c1)NC(=O)CS2)NCc1ccccc1Cl", "percent response vs DMSO": "100% (inactive)"},
      {"smiles": "COc1ccccc1S(=O)(=O)NCc1ccc(C(=O)N(C)Cc2ccc(F)cc2)cc1", "percent response vs DMSO": "91.3% (inactive)"},
      {"smiles": "O=C(CN1CCN(S(=O)(=O)c2ccc(Br)cc2)CC1)Nc1ccccc1C(=O)c1ccccc1", "percent response vs DMSO": "100% (inactive)"},
      {"smiles": "COc1ccc(S(=O)(=O)NCCc2cc3ccc(C)c(C)c3[nH]c2=O)cc1", "percent response vs DMSO": "101% (inactive)"},
      {"smiles": "O=C(NCc1ccncc1)C1CCN(C(=O)c2cccc(Cl)c2)CC1", "percent response vs DMSO": "42.1% [may fluoresce violet] (active)"},
      {"smiles": "Cc1ccc(CNC(=O)CCS(=O)(=O)c2ccc3c(c2)CC(C)N3C(=O)C2CC2)o1", "note": "(stereo unspecified)", "percent response vs DMSO": "17.4% [may fluoresce violet] (active)"},
      {"smiles": "Cc1cccc(NC(=O)Cn2c(=O)n(Cc3ccccc3)c(=O)c3c(C)c(C)sc32)c1", "percent response vs DMSO": "104% (inactive)"},
      {"smiles": "Cc1c2cnn(CC(=O)NCc3ccccn3)c(=O)c2c(C)n1Cc1ccc(Cl)cc1", "percent response vs DMSO": "28.5% [may fluoresce violet] (active)"},
      {"smiles": "COc1cc(CNc2ncn[nH]2)ccc1OCc1ccccc1C", "percent response vs DMSO": "103% (inactive)"},
      {"smiles": "NC(=O)C1CCN(CC(O)CSc2ccc(F)cc2)CC1", "note": "(stereo unspecified)", "percent response vs DMSO": "99.8% (inactive)"},
      {"smiles": "O=C(CC(NS(=O)(=O)c1ccc(Cl)cc1)c1ccco1)NC1CCCC1", "note": "(stereo unspecified)", "percent response vs DMSO": "96.4% (inactive)"},
      {"smiles": "CC(=O)Nc1ccc(NC(=O)CC2CCCC2)cc1", "percent response vs DMSO": "42.2% [may fluoresce violet] (active)"},
      {"smiles": "O=C(NCc1ccccc1Cl)C1CCN(S(=O)(=O)N2CCOCC2)CC1", "percent response vs DMSO": "91% (inactive)"},
      {"smiles": "O=C(CCC(=O)c1ccccc1)NCc1cccc(C(F)(F)F)c1", "percent response vs DMSO": "98.9% (inactive)"},
      {"smiles": "CN(c1cccc(NC(=O)Nc2ccc(Cl)cc2)c1)S(C)(=O)=O", "percent response vs DMSO": "102% (inactive)"}
    ]}
  ]
}
